# ± gives the standard deviation. Over roughly 3,700 sequences, “pre-steady-state target cleavage rate” has its median near 0.02; the highest 2% begin near 0.23. The full list was thinned out, with the highest values kept by preference.
# Test system: MILI (PIWIL2) piRISC loaded with Kctd7 piRNA (26 nt)
# Assay: pre-steady-state target cleavage rate (min^-1); MIWI and MILI are mouse PIWI proteins and EfPiwi is from a freshwater sponge; tags in brackets are library labels; higher = faster piRNA-guided slicing of the target
# Details: guide: Kctd7 piRNA 5'p-UGUUAAUCUCUCAGAGAAGGUGACAG; auxiliary factor: 500 nM mouse GTSF1
# Experimental: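 Cleave-'n-Seq: a library of target RNAs (target site embedded in constant flanks, ACAGCATTCCGCGTTAGTGATATCCG... 5' flank; DNA-blocked outside the site) at 0.1 nM was incubated with 1 nM active mouse MILI or MIWI piRISC (synthetic 5'-monophosphorylated piRNA guide) with or without 500 nM mouse GTSF1 at 33 °C for 1 min to 16 h. Uncleaved targets were sequenced and normalised to non-target controls, and the pooled three trials were fitted to a burst-and-steady-state model to give the pre-steady-state cleavage rate (min^-1; k3 is constrained to at most 1e-4). Sequence is the target site only; target names encode pairing extent (gX:gY) and contiguous / 1-mismatch / 2-mismatch / bulge geometry. Fits with R² ≤ 0 are excluded.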
row,Sequence,pre-steady-state target cleavage rate
1,UAGUGAGUGACCUUCUCUGAGAGAUUAACA,0.157 ± 0.0097
2,UAGUCUGUCACCUUCUCUGAGAGUAAAACA,0.0676 ± 0.024
3,UAGUGAGUCACCUUCUCUCAGAGUUUAACA,0.0248 ± 0.0099
4,UAGUGUGACACCAUCUCUGAGAGAUUAACA,0.137 ± 0.011
5,UAGUGACCCACCUUCUCUGAGAGAUUAACA,0.286 ± 0.039
6,UAGUGAGUCACCUUGCUCUGAGAGAUUAACA,0.351 ± 0.077
7,UAGUGACACACCUUCUCUGAUGAGAUUAACA,0.00949 ± 0.0043
8,UAGUGUGUCACCGUCUCUGAGAGAUUAACA,0.113 ± 0.012
9,UAGUGACAGUGCUUCUCUGAGACAUAAACA,< 0.0001
10,UAGUGAGUCACCUUCUCUGAGAGAUUCAACA,0.279 ± 0.054
11,UAGUGUGUCACCUUCUCUGAGAGAUUAAA,0.234 ± 0.064
12,UAGUGUGUCACCUUCUCUGAGAGAUUAAUA,0.236 ± 0.037
13,UAGUGUGUCACCUUCUCAGAGACAUUAACA,0.117 ± 0.025
14,UAGUCAGUCACCUUCUCUGAGAGAUUAACA,0.249 ± 0.016
15,UAGUGUGUCACCUUCUCUGAGAGAUUGAACA,0.0931 ± 0.017
16,UAGUGAGUGACCUUCUCUGAGACAUUAACA,0.0267 ± 0.0076
17,UAGUGUGUCACCUUCUCUGUGAGUUUAACA,0.0386 ± 0.0085
18,UAGUGAGUCACCUUCUCUGAGAGAUUAACC [g2:g24:cont:t1C],0.192 ± 0.018
19,UAGUGACAGACGCUUCUCUGAGAGAUUAACA,0.0399 ± 0.0079
20,UAGUGUGUCACCUUCGUCUGAGAGAUUAACA,0.088 ± 0.012
21,UAGUCUGUCACCUUCUCUAAGAGAUUAACA,0.138 ± 0.0097
22,UAGUGAGUCACCUUCUCUCUGAGAUUAACA,0.0118 ± 0.0043
23,UAGUGUGUCACCUACUCUGAGAGAUUUACA,0.25 ± 0.052
24,UAGUGACACACCUUCUCUGAGAGAUUCAACA,0.244 ± 0.061
25,UAGUGUGUCACCUUCUCUGAGAGAUUACCA,0.197 ± 0.037

row,Sequence,pre-steady-state target cleavage rate
1,UAGUGACUCACCUUCUGUGAGAGAUUUUGA,0.00903 ± 0.0039
2,UAGUCUGUCACCAUCUCUGAGAGAUUUACA,0.124 ± 0.018
3,UAGUGAGUCACCUUCUCUGAGAGAUUAACCA,0.219 ± 0.017
4,UAGUGUGUGACCUUGUCUGAGAGAUUAACA,0.0744 ± 0.014
5,UAGUCUGUCACCUUCCUGAGAGAUUAACA,0.0844 ± 0.028
6,UAGUGACAGACCUUAUCUGAGAGAUUAACA,0.0894 ± 0.017
7,UAGUGUGUCACCUUCUCUGAGAGUUAACA,0.194 ± 0.055
8,UAGUGAGUCACCUUCUCUGAGAGACUUAACA,0.137 ± 0.032
9,UAGUGUGAGACCUUCUCUGAGAGAUUAACA,0.101 ± 0.0091
10,UAGUCUGUCACCUUCUCUCAGAGAUUAACA,0.064 ± 0.0081
11,UAGUGACACCACCUUCUCUGAGAGAUUAACA,0.184 ± 0.017
12,UAGUGAGUCACCUUCUCUGAGAGAUUACCA,0.251 ± 0.05
13,UAGUGAGUCACCUUCUGUGUGAGAUUAACA,0.0434 ± 0.0067
14,UAGUGAGUCACCUUCUCUGAGAGAUAUAACA,0.347 ± 0.046
15,UAGUGACAGAACCUUCUCUGAGAGAUUAACA,0.0771 ± 0.01
16,UAGUGACAGUGGAACUCUGACAGAUUAUCA,< 0.0001
17,UAGUGACACACCUUCUCUGAGAGAUUAUGA,0.0394 ± 0.012
18,UAGUGUCUCACCUUCUCUGAGAGAUUUACA,0.196 ± 0.043
19,UAGUGACAGUCCGUCUCUGAGAGAUUAACA,0.0557 ± 0.0066
20,UAGUGACAGACCUACUCUGAGAGAUUUACA,0.0238 ± 0.0093
21,UAGUGACUCACCUUCUCUGAGGGAUUAACA,0.0864 ± 0.011
22,UAGUGUGUCACCUUCUCUGAGAGCAUUAACA,0.17 ± 0.022
23,UAGUGUGUCACCUACUCUGAGAGAUUAUGA,0.0343 ± 0.015
24,UAGUGAGUACACCUUCUCUGAGAGAUUAACA,0.237 ± 0.019
25,UAGUGUGUCACCUUCUCUGAGAGUUUAUGA,0.0769 ± 0.038

row,Sequence,pre-steady-state target cleavage rate
1,UAGUGAGUCACCUUCUCAGAGAGAUUUACA,0.0954 ± 0.024
2,UAGUGUGUCACCUUCUCUGAGAGAUUAACCA,0.236 ± 0.021
3,UAGUGACAGUGCUUCUCUGAGAGAUUAUCA,0.00765 ± 0.0025
4,UAGUCUGUCACCUUCUGCUGAGAGAUUAACA,0.0816 ± 0.013
5,UAGUGAGUCAGCUACUCUGAGAGAUUAACA,0.135 ± 0.01
6,UAGUGUGUCACCUUUUCUGAGAGAUUAACA,0.249 ± 0.02
7,UAGUGAGUCACCUUCUCUGAGAGUUAACA,0.253 ± 0.077
8,UAGUGUGUCACCUUCUCUGAGAGAUUAAGA,0.145 ± 0.036
9,UAGUCUGUCACCUUCUCUGAGAGAUUGAACA,0.214 ± 0.029
10,UAGUGACACACCUUCUCUGAGAGAUAUUCA,0.0197 ± 0.0083
11,UAGUGUGUCACCUACUCUGAGACAUUAACA,0.0742 ± 0.019
12,UAGUGUGUCACCUACUCUGAGAGAUUAAGA,0.1 ± 0.023
13,UAGUCUGUGACGUUCUCUGAGAGAUUAACA,0.147 ± 0.01
14,UAGUGACAGUCCUUCUCUGAGAGUAAUUGA [g8:g20:cont:t1A],< 0.0001
15,UAGUGACACACCUUCUCUCAGACAUUAACA,0.0383 ± 0.011
16,UAGUCUGUCAACCUUCUCUGAGAGAUUAACA,0.0716 ± 0.011
17,UAGUGACUCACCUUCAGUGAGAGAUUAACA,0.0471 ± 0.0078
18,UAGUGAGUCACCUUCUCUGAGAGUAAAACA,0.14 ± 0.045
19,UAGUGUGUCACCUUCUCUGAGAGAGUAACA,0.287 ± 0.056
20,UAGUCUGUCACCUUCUCUGAGAGAUAUAACA,0.235 ± 0.03
21,UAGUGUGUCACCUUCUCGGAGAGAUUAACA,0.153 ± 0.017
22,UAGUGACACAGGAUCUCUGAGAGAUAUUGA,< 0.0001
23,UAGUCUGUCUCCUUCUCUGAGAGAUUAAGA,0.054 ± 0.012
